The record followed here is PubChem BioAssay (EPA / NIEHS).

One may read the AC50 as the concentration at which the activity in the assay is half-maximal.

Records with an inconclusive call do not appear. Active and inactive are the calls of the source. How the source made its calls: active means hit-call score of the fitted dose curve at least 0.9, where 1 is the maximum; inconclusive means response in the unintended direction; inactive means score below 0.9.

The test is described as follows: Tanguay_ZF_120hpf_EYE_legacy: (Legacy) Oregon State University Tanguay Lab 120 Hour Post-fertilization zebrafish Assay for Eye Malformation (AID 2283636).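 Further: binary presence or absence of eye malformation scored by brightfield in 120 hpf larvae.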 The essentials:
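Static waterborne exposure of dechorionated zebrafish embryos (strain Tropical 5D), 6 to 120 hpf, sealed plates at 28C, 0.64% DMSO vehicle. Eye malformation is scored as a binary endpoint, with gain of signal analysed relative to DMSO.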
On to `COc1cccc([C@H](O)C2CCN(CCc3ccc(F)cc3)CC2)c1OC`, for which the result was inactive.

`OC12N=C(c3ccccc3)SC1Cc1cc(Cl)ccc12` (stereo not drawn): the half-maximal activity concentration (AC50) is 11.1 µM (active).

Take `Oc1ccc2ccccc2c1`: the concentration at half-maximal activity (AC50) was 61.7 µM (active).

On to `CCCCCCCCN(C)CCCCCCCC`, for which the molecule was called inactive.

On to `Cc1oc2c(NC(=O)c3c(Cl)cccc3Cl)cccc2c1C(C)(C)O`, for which the outcome was inactive.

Turning to `Clc1cc(Cl)c2c(c1)N=C1CCCCCN1C2`, the result was inactive.

Turning to `C[C@]12CC[C@@H]3c4ccc(O)cc4CC[C@H]3[C@@H]1CCC2=O`, the molecule was classed as inactive.

On to `O=C(O)Cn1c(=O)n(Cc2ccc(Br)cc2F)c(=O)c2ccc(Cl)cc21`, for which the call was inactive.

Regarding `O=c1[nH]sc2ccccc12`, the molecule was called inactive.

Consider `CCCCCCCCCCCO`, for which the molecule was classed as inactive.

Consider `CCO[Si](CCCNC(N)=O)(OCC)OCC`, for which the molecule was called inactive.

For the molecule `COCC(C)OCC(C)OCC(C)O` (stereo not drawn), the outcome was inactive.

`Cc1ncc(CO)c(CO)c1O`: the call was inactive.

As for `CCOC(=O)O[C@H](C)OC(=O)c1ccc2c(c1)cc(C(=O)NC1CCN(C(C)C)CC1)n2Cc1cc(-c2ccc(Cl)s2)on1`, the result was inactive.

As for `CC(O)CC(C)(C)O` (stereo not drawn), the molecule was called inactive.

For `C[C@]12CC[C@@H]3c4ccc(O)cc4CC[C@H]3[C@@H]1CC[C@H]2O`, the molecule was classed as inactive.

Take `c1ccc(C[n+]2cccc3ccccc32)cc1`: the call was inactive.

Regarding `CC(C)(C)c1cc(/C=C2\SC(N)=NC2=O)cc(C(C)(C)C)c1O`, the molecule was called inactive.

As for `CCCCCCCCCCCCO`, the molecule was called inactive.

Consider `OCCO`, for which the result was inactive.

With `CCCC(=O)OCCC(C)C`, the call was inactive.

In the case of `O=c1ccc2ccccc2o1`, the outcome was inactive.

For `O=C(O)c1ccccc1-n1cc(C(=O)O)c(=O)c2cc(Nc3c(F)cc(F)cc3Cl)c(Cl)cc21`, the molecule was classed as inactive.
